# Compound activity deposited in PubChem by several laboratories.
# An excerpt weighted towards active compounds, which were near 2.4% of everything screened.
# APOBEC3G inh = APOBEC3G (human) deaminase inhibition. Q9HC16. 330,000 compounds, 0.28% hits. inhibition, % at 20 µM. recombinant A3G, ssDNA deamination FAM/TAMRA fluorescence;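 active = inhibition of at least 40% at 20 µM, with no more than 30% in the related APOBEC3A deaminase screen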
# PfG6PD inh = PfG6PD (Plasmodium falciparum) enzyme inhibition | PfGluPho enzyme, NADPH resazurin-diaphorase fluorescence | inhibition, % at 20 µM | 350,000 compounds, 0.78% hits;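 active = inhibition reaching at least a set limit at 20 µM in the primary screen, cut at about 59% in these data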
# PfM18AAP inh-1 = blocks P. falciparum M18 aspartyl aminopeptidase. 290,000 compounds, 1.2% hits. inhibition, % at 7.35 µM. AID 1822. recombinant PfM18AAP, H-Glu-NHMec fluorogenic cleavage;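 active = inhibition above the campaign mean inhibition over all tested compounds plus 3 SD, cut at about 28% in these data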
# CR mimetic SO = caloric restriction mimetics inhibiting age-related superoxide in yeast; S. cerevisiae aged cells, superoxide DHE fluorescence; hits give low values; superoxide response (% of plate mean), % at 10 µM; 330,000 compounds, 0.18% hits; AID 2690;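 active = superoxide response under a set limit, about three screen SD below normal, cut at about 65% in these data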;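 note: yeast aged for seven days with compound at 30 °C before DHE staining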
# APOBEC3A inh = blocks human APOBEC3A ssDNA deamination; inhibition, % at 20 µM; recombinant A3A, FAM/TAMRA ssDNA deamination fluorescence; 330,000 compounds, 0.41% hits; P31941; AID 493011;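 active = at least 40% inhibition at 20 µM here, with at most 30% in a related deaminase screen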
# Target sequence (P31941 whole entry, looked up): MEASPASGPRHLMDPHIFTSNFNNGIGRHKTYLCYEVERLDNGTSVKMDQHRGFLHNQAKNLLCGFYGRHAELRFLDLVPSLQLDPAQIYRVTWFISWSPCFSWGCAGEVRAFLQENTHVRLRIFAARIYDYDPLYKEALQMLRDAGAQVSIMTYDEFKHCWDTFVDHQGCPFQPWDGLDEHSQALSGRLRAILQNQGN
# PfM18AAP inh-2 = PfM18AAP inhibition, confirmation; shares compounds with PfM18AAP inh-1; recombinant PfM18AAP, H-Glu-NHMec fluorogenic cleavage; inhibition, % at 7.35 µM; 2,400 compounds, 28% hits; AID 2170;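 active = mean inhibition over replicate wells above the hit cutoff set for the earlier primary screen, cut at about 29% in these data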
# CTSL1 counter = counter-screen for PFM18AAP inhibitors: confirmation of human cathepsin L inhibitors; shares compounds with PfM18AAP inh-1; 2,400 tested, under 10 active; inhibition, % at 5.96 µM; purified cathepsin L1, Z-Leu-Arg-MCA fluorescence;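 active = average inhibition across replicates above the hit cutoff set in the earlier primary screen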
# Target sequence (P07711 whole entry, looked up): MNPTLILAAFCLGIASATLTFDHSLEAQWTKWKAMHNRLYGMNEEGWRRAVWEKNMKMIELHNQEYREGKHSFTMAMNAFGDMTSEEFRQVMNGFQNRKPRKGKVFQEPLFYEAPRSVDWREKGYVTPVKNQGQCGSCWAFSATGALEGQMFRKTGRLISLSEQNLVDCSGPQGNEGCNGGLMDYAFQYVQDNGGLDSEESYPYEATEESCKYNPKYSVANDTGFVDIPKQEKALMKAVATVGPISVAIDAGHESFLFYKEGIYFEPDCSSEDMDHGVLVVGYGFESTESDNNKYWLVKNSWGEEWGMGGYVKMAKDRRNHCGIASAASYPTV
# Numbers stand for hits; n = inactive; x = not tested or not shown.
SMILES,APOBEC3G inh,PfG6PD inh,PfM18AAP inh-1,CR mimetic SO,APOBEC3A inh,PfM18AAP inh-2,CTSL1 counter
Cc1ccc([N+](=O)[O-])cc1S(=O)(=O)Nc1ccc(O)c(Sc2ncn[nH]2)c1,n,n,53.9,n,n,38.2,n
Cc1ccc(NS(=O)(=O)c2c(C(=O)N3CCCCCC3)c(C)n(C)c2C)c(C)c1,n,n,n,n,n,x,x
O=C(Nc1ccc(N2CCN(C(=O)c3ccccc3F)CC2)cc1)c1ncn[nH]1,n,n,39,n,n,n,n
CN1CCc2c(sc(/N=C/c3c[nH]c4ccccc34)c2C#N)C1,n,n,n,n,n,x,x
Cc1cc2c(C)nc(N/N=C/c3ccc(F)cc3)nc2o1,n,n,46.1,n,n,n,n
C/C(=N\Nc1ccc2nncn2n1)c1cccs1,n,n,40.3,n,n,n,n
CCOc1ccc2c(c1)C(C)=CC(C)(C)N2S(=O)(=O)c1ccc(F)cc1,n,n,n,n,n,x,x
Cc1c(C)n(Cc2ccccc2)c2ncnc(NN)c12,n,n,33.6,n,n,n,n
CCc1nnc(N/N=C/c2ccccc2Cl)n1N,n,n,39.5,n,n,n,n
N#CC1=C(N)SC(N)=C(C#N)C1C1CC=CCC1 (stereo unspecified),n,n,35.8,n,n,n,n
Cc1ccc(C(=O)N=c2sccn2C)o1,n,n,n,n,n,x,x
Cc1cc(C)cc(N2C(=O)CC(Sc3nnnn3-c3ccccc3)C2=O)c1 (stereo unspecified),n,n,n,n,n,x,x
Cc1ccc(S(=O)(=O)N2C[C@H]3N(C(=O)OC(C)C)N(C(=O)OC(C)C)C[C@H](OC(=O)Nc4cccs4)[C@@]3(O)C2)cc1,x,n,x,x,x,x,x
Cc1sc(-n2c(C)cc(/C=N/n3cnnc3)c2C)c(C#N)c1C,n,n,36.2,n,n,n,n
COc1cc2oc(-c3ccc(O)cc3)cc(=O)c2c(O)c1OC,n,n,x,n,n,x,x
CCn1c(SCc2nc3ccccc3[nH]2)nnc1-c1cccs1,n,n,n,n,n,x,x
COCc1cc(=O)n2[nH]c(C)cc2n1,n,n,n,n,n,x,x
Cc1ccccc1C(=O)NCCNc1ccc([N+](=O)[O-])cc1,n,n,n,n,n,x,x
Cc1ccc(S(=O)(=O)N2CCOC2CNC(=O)C(=O)NCCN2CCOCC2)cc1 (stereo unspecified),n,n,n,n,n,x,x
COc1cccc(/C=N/Nc2nn3cnnc3c3ccccc23)c1,n,n,39.8,n,n,n,n
O=C(Nc1ccc(Oc2ccc(C(=O)O)c(C(=O)O)c2)cc1)c1cccs1,n,n,n,n,n,x,x
CC(=O)Nc1ccc(C=NNc2ccc([N+](=O)[O-])cc2S(=O)(=O)Nc2ccccc2C(=O)O)cc1,n,n,x,n,n,x,x
COc1cc(NC(=O)Nn2cnnc2)cc(OC)c1OC,n,n,69.3,n,n,53.6,n
COc1cccc(NC(=O)Nc2ccc3nc(C)c(C)nc3c2)c1,n,n,n,n,n,x,x
Cc1cc(NC(=O)Nc2cc(C)nn2-c2ccccc2)n(-c2ccccc2)n1,n,n,n,n,n,x,x
SMILES,APOBEC3G inh,PfG6PD inh,PfM18AAP inh-1,CR mimetic SO,APOBEC3A inh,PfM18AAP inh-2,CTSL1 counter
O=C(CCCn1c(=O)oc2ccccc21)Nc1ccccc1,n,n,x,x,n,x,x
Cc1c(C)n(CCc2ccccc2)c2ncnc(NCCCO)c12,n,n,n,n,n,x,x
O=[N+]([O-])c1ccc(N/N=C/c2ccc(OCc3cccc4ccccc34)cc2)nc1,n,n,44.8,n,n,n,n
CC(C)CSc1nnc2c3ccccc3n(C)c2n1,n,n,n,n,n,x,x
COc1cc(-c2nnc(NC(=O)c3ccc(S(=O)(=O)N4CCOCC4)cc3)o2)cc(OC)c1OC,n,x,n,n,n,x,x
Cn1c(SCC(=O)c2ccc(O)c(O)c2)nnc1-c1cccs1,n,n,46,n,n,n,n
COCCn1c(Cc2cccn2C)nnc1SCC(=O)NCc1ccc2c(c1)OCO2,n,n,35.1,n,n,n,n
Cc1nc2ccccn2c1-c1ccnc(=S)[nH]1,n,n,37.0,n,n,n,n
CCNc1nc(SC(C)C(=O)OC)nc(N(C)C)n1 (stereo unspecified),n,n,n,n,n,x,x
CNC(=S)NNC(=O)c1c(C)nc2cc(C)ccn12,n,n,47,n,n,n,n
Cc1cc(C)c2nc(NNC(=O)c3ccc(S(=O)(=O)N4CCc5ccccc5C4)cc3)sc2c1,n,n,36,n,n,n,n
Cc1cccc(NC(=O)COc2coc(CN3CCc4ccccc4C3)cc2=O)c1,n,n,x,n,n,x,x
CN(C)CCN[C@H]1CCC2C3CC=C4C[C@@H](O)CC[C@]4(C)C3CC[C@@]21C (stereo partly specified),n,n,x,n,n,x,x
N#CCCN(C(=S)Nc1ccc(S(=O)(=O)N2CCOCC2)cc1)c1ccccc1F,n,n,x,x,n,x,x
O=C(CSc1ncn[nH]1)Nc1nc(-c2ccccc2)ns1,n,n,82,n,n,85,n
O=C1/C(=C\c2ccccn2)SC(=S)N1c1ccc(S(=O)(=O)Nc2nccs2)cc1,n,n,36.0,n,n,n,n
Cc1ccc(C)c(NC(=S)NNc2ccc(F)cc2F)c1,n,n,46.0,n,n,n,n
O=C(NCCc1ccc(O)c(O)c1)C1COc2ccccc2O1 (stereo unspecified),n,n,80.1,n,n,62.0,n
Cc1c(O)ccc(C(=O)CN2CCN(Cc3ccc4c(c3)OCO4)CC2)c1O,x,n,93.3,n,x,n,n
Cc1nn(Cc2ccccc2)c(Cl)c1/C=C/C(=O)OC(C(=O)NC(N)=O)C(C)C (stereo unspecified),n,n,n,n,n,x,x
COc1ccc(NC(=O)Nn2cnnc2)cc1OC,n,n,55.3,n,n,43.9,n
Fc1ccc(/C=N/n2cnn(Cc3ccccc3Cl)c2=S)cc1,n,n,41,n,n,n,n
COc1ccc(/C=N/N2C(=O)CSC2=S)cc1,n,n,49,n,n,n,n
O=C(O)CCn1c2c(c3ccccc31)CCCC2,n,n,45,n,n,n,n
Cn1c(SCC(=O)Nc2ccc3[nH]c(=O)[nH]c3c2)nnc1-c1ccccc1,n,n,n,n,n,x,x
SMILES,APOBEC3G inh,PfG6PD inh,PfM18AAP inh-1,CR mimetic SO,APOBEC3A inh,PfM18AAP inh-2,CTSL1 counter
Cn1ccc(-c2ccccc2)n1,n,n,n,n,n,x,x
S=c1[nH]nc(-c2ccco2)n1/N=C/c1cccc(Cl)c1,n,n,n,n,n,x,x
O=C(Nc1ccc(N2CCOCC2)cc1)c1ccc2nc(-c3ccco3)c(-c3ccco3)nc2c1,n,n,n,n,n,x,x
COc1cc(/C=C(\C(=O)O)c2ccc(S(=O)(=O)N3CCCC3)s2)ccc1OCCC(C)C,x,n,x,x,x,x,x
O=C(NCc1ccccn1)c1n[nH]c2ccccc12,n,n,37,n,n,n,n
CC(=O)N1CCN(c2ccc(N=Cc3c(O)n(Cc4ccccc4)c(=O)[nH]c3=O)cc2)CC1,x,n,33,x,x,n,n
